About 7,900 targets were measured; listed, in parts, are those with a hit and a random draw of the rest. About 0.6% of all pairs of compound and target were hits. Unmarked numbers belong to inactive results.
Assays:
Assay in all cases: log2 fold change, soluble protein after heating vs DMSO (PISA); higher = thermal stabilisation; K562 cells, 10 uM, 30 min; active = over 0.2 and 3.5 SD of the protein, either way, in both replicates (recomputed)
bafetinib = compound: Cc1ccc(NC(=O)c2ccc(CN3CC[C@H](N(C)C)C3)c(C(F)(F)F)c2)cc1Nc1nccc(-c2cncnc2)n1 [bafetinib]
In short: (§1)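 Thermal stability values are relative to control samples and come from duplicates. They are expressed as log2 fold changes. For measurement, K562 cells (2×10^6 cells/mL) received 10 μM compound for 30 min, and aliquots were heated for 3 min over 48°C-58°C, pooled, and extracted at 4°C in PBS with 0.5% NP-40. Soluble protein, the supernatant after 21,000xg for 90 min, was quantified by TMTpro 16plex LC-MS/MS with equalised channel sums.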

[1] = compound: Cc1cccc(CC(=O)N2CCc3c2ccc(-c2cn(C)c4ncnc(N)c24)c3F)n1
In short: as §1

nilotinib = compound: Cc1cn(-c2cc(NC(=O)c3ccc(C)c(Nc4nccc(-c5cccnc5)n4)c3)cc(C(F)(F)F)c2)cn1 [nilotinib]
In short: as §1

[2] = compound: Cc1nc(Nc2n[nH]c3c2CN(C(=O)N[C@H](CN(C)C)c2ccccc2)C3(C)C)c2sccc2n1
In short: as §1

dasatinib = compound: Cc1nc(Nc2ncc(C(=O)Nc3c(C)cccc3Cl)s2)cc(N2CCN(CCO)CC2)n1 [dasatinib]
In short: as §1

[3] = compound: Cc1ncc(-c2ccnc(Nc3ccc(S(C)(=O)=O)cc3)n2)n1C(C)C
In short: as §1

[4] = compound: Cn1cc(-c2ccc3c(c2)CCN3C(=O)Cc2cccc(C(F)(F)F)c2)c2c(N)ncnc21
In short: as §1

[5] = compound: Cn1cc(-c2ccc3nnc(C(F)(F)c4ccc5ncccc5c4)n3n2)cn1
In short: as §1

tipifarnib = compound: Cn1cncc1[C@@](N)(c1ccc(Cl)cc1)c1ccc2c(c1)c(-c1cccc(Cl)c1)cc(=O)n2C [tipifarnib]
In short: as §1

mubritinib = compound: FC(F)(F)c1ccc(/C=C/c2nc(COc3ccc(CCCCn4ccnn4)cc3)co2)cc1 [mubritinib]
In short: as §1

Sequence of UniProt O43427 (O43427 whole entry, looked up): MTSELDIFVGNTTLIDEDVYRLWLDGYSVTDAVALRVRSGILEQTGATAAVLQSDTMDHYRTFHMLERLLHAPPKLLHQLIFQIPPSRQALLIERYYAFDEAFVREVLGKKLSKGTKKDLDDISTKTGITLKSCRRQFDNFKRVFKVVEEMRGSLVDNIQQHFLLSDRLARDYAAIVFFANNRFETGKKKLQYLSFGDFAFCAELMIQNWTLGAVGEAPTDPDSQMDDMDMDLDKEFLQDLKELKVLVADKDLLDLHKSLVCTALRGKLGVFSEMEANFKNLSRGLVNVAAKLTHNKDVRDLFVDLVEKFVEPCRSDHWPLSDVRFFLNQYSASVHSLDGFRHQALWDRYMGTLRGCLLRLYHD
Sequence of UniProt Q9NZC3 (Q9NZC3 whole entry, looked up): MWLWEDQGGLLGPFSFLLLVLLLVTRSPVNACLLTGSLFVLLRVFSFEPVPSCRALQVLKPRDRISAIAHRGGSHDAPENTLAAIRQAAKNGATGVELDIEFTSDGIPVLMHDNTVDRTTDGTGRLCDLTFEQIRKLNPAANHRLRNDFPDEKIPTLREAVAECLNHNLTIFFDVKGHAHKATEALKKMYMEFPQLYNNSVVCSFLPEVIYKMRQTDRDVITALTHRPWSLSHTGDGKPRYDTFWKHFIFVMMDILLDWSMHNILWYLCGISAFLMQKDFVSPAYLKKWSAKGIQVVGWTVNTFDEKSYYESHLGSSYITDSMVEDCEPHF
Sequence of UniProt P30519 (P30519 whole entry, looked up): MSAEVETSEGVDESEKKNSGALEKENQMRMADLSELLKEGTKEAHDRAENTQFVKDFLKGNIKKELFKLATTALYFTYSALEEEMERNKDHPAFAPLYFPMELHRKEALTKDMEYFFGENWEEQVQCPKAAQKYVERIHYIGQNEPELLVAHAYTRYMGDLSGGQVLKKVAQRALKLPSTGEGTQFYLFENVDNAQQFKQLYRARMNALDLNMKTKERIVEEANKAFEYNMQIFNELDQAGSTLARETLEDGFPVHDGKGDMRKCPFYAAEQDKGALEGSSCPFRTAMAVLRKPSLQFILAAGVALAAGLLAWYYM
Sequence of UniProt P02679 (P02679 whole entry, looked up): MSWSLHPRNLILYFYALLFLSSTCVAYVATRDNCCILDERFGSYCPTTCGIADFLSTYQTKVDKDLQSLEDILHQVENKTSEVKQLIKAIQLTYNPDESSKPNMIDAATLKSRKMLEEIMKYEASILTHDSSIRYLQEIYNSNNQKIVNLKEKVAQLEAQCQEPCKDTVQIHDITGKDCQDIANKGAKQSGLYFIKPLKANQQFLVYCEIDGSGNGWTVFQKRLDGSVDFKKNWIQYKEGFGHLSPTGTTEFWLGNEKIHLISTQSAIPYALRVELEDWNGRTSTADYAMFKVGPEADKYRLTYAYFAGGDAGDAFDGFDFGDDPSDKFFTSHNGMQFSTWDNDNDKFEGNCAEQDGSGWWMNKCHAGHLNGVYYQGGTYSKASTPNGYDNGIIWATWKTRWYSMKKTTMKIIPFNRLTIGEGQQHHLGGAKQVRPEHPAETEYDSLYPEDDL
Sequence of UniProt P49356 (P49356 whole entry, looked up): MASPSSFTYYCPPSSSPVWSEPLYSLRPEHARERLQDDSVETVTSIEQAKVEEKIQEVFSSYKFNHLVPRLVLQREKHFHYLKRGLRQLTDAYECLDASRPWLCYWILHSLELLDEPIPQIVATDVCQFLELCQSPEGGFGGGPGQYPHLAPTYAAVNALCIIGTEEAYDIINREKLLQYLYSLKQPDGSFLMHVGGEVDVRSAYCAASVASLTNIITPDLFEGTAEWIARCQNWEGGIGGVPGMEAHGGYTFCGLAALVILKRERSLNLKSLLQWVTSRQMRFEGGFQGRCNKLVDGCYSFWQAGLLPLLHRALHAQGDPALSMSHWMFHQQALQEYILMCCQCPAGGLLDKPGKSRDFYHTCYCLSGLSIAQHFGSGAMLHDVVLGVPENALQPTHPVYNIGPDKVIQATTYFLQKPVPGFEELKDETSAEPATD
Sequence of UniProt P60520 (P60520 whole entry, looked up): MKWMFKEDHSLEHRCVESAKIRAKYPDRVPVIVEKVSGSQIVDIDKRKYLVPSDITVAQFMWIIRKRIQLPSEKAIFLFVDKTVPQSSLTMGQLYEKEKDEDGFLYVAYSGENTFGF
Sequence of UniProt Q53T59 (Q53T59 whole entry, looked up): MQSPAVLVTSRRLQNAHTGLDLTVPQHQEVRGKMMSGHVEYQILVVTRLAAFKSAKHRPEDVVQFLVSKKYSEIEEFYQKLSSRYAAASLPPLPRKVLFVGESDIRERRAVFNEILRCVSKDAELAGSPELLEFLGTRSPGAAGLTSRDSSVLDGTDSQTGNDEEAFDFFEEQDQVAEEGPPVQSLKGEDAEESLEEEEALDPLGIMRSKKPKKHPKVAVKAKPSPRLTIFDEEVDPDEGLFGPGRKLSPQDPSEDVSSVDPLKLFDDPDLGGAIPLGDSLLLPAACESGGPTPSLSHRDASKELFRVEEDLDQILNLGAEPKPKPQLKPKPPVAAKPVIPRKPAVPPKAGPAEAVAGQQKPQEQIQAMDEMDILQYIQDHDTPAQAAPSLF
Sequence of UniProt Q9Y5Q8 (Q9Y5Q8 whole entry, looked up): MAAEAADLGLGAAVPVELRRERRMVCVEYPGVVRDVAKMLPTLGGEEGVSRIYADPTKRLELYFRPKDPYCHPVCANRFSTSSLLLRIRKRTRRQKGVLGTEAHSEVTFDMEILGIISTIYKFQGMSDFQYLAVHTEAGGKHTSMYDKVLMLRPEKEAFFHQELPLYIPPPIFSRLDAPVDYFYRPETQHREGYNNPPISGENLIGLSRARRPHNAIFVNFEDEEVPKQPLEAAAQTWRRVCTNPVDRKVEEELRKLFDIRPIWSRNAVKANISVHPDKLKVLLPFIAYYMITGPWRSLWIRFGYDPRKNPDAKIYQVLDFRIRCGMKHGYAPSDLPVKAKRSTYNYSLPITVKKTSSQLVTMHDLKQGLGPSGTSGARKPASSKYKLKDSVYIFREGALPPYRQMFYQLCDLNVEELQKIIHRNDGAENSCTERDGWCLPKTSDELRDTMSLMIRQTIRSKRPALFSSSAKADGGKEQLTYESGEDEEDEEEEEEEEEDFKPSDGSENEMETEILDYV
Sequence of UniProt Q9BYC5 (Q9BYC5 whole entry, looked up): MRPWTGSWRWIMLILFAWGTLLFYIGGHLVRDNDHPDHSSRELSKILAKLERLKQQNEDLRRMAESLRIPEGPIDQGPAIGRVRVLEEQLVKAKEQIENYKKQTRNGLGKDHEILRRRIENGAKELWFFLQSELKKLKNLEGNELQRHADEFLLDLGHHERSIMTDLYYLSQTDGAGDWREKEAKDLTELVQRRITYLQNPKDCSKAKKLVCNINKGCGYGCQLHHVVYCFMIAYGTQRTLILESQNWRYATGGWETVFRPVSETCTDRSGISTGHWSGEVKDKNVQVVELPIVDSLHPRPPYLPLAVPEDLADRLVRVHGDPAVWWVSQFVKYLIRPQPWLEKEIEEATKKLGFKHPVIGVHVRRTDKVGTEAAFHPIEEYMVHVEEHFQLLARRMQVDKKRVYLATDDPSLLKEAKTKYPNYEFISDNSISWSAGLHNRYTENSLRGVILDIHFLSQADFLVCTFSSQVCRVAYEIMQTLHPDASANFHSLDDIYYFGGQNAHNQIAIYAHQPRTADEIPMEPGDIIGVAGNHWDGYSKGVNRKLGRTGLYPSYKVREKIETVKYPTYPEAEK
Sequence of UniProt Q14687 (Q14687 whole entry, looked up): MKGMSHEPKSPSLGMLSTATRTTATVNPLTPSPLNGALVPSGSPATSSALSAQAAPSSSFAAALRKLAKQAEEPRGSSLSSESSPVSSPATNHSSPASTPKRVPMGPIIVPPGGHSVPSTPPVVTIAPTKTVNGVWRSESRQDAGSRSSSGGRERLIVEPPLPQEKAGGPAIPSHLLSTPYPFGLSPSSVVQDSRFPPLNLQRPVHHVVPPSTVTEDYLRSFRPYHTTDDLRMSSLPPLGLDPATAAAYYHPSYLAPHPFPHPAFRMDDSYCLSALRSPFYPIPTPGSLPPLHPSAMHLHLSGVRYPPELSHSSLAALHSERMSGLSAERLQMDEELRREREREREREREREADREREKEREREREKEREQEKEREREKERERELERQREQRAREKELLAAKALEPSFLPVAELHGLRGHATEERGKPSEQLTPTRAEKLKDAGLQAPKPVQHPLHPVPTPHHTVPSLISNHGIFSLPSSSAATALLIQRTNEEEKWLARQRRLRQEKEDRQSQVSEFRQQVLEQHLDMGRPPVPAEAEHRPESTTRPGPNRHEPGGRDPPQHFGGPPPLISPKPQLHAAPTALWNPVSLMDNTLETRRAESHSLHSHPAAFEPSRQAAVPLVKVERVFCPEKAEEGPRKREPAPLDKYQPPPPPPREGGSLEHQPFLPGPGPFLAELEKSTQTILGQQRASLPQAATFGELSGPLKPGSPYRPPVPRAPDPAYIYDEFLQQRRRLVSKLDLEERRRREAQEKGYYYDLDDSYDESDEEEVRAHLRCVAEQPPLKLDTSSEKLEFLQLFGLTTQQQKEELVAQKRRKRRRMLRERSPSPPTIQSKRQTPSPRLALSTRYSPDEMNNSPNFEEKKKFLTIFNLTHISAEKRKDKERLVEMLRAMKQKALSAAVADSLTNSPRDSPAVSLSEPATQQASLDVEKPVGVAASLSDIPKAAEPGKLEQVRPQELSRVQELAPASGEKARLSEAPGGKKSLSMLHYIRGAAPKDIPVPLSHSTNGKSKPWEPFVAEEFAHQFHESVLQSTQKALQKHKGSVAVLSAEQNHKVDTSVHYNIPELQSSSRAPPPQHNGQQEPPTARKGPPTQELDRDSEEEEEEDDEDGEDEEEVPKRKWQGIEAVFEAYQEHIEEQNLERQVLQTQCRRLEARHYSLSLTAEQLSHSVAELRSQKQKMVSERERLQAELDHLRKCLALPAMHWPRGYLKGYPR
Sequence of UniProt Q9H4G4 (Q9H4G4 whole entry, looked up): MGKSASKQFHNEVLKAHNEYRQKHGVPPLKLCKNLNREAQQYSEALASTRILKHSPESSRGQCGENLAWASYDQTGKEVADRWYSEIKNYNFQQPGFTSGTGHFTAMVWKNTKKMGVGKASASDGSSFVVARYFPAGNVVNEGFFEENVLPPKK

Target | log2 fold change (bafetinib) | log2 fold change [1] | log2 fold change (nilotinib) | log2 fold change [2] | log2 fold change (dasatinib) | log2 fold change [3] | log2 fold change [4] | log2 fold change [5] | log2 fold change (tipifarnib) | log2 fold change (mubritinib)
GTF3C5 isoform 3 (UniProt Q9Y5Q8) | 0.028 | -0.013 | -0.04 | -0.167 | -0.269 | -0.137 | 0.027 | -0.063 | 0.01 | 0.065
FUT8 (UniProt Q9BYC5) | -0.062 | -0.042 | -0.008 | 0.006 | 0.031 | 0.054 | -0.276 | 0.022 | – | -0.037
GUK1 isoform 2 (UniProt Q16774) | 0.134 | 0.053 | 0.226 | -0.056 | -0.109 | 0.054 | 0.058 | -0.007 | -0.15 | 0.397 (active)
H1FX (UniProt Q92522) | 0.248 | 0.048 | 0.035 | 0.079 | 0.043 | 0.039 | -0.189 | -0.113 | 0.126 | -0.138
GABARAPL2 (UniProt P60520) | -0.168 | 0.096 | -0.015 | -0.028 | -0.014 | -0.004 | 0.046 | 0.279 | -0.003 | 0.03
FNTA (UniProt P49354) | -0.024 | -0.009 | -0.002 | 0.104 | 0.165 | 0.019 | 0.036 | 0.091 | 0.429 (active) | 0.013
HOMER1 (UniProt Q86YM7) | -0.016 | -0.002 | -0.02 | 0.046 | -0.054 | -0.008 | 0.003 | 0.117 | -0.031 | 0.089
FNTB (UniProt P49356) | 0.028 | 0.015 | 0.028 | 0.177 | 0.22 | -0.056 | 0.196 | 0.251 | 0.757 (active) | -0.103
HPCAL1 (UniProt P37235) | -0.09 | 0.027 | -0.076 | 0.033 | -0.031 | -0.028 | -0.011 | 0.053 | -0.032 | 0.016
GABARAPL1 isoform 2 (UniProt Q9H0R8) | -0.171 | 0.006 | -0.05 | -0.028 | -0.031 | 0.017 | -0.016 | 0.003 | -0.075 | 0.044
HADHA (UniProt P40939) | 0.293 | 0.097 | 0.049 | -0.078 | -0.05 | 0.036 | 0.203 | 0.069 | -0.304 | 0.685 (active)
FRA10AC1 isoform 3 (UniProt Q70Z53) | -0.087 | 0.018 | -0.034 | -0.039 | -0.051 | 0.085 | -0.076 | – | -0.055 | 0.011
GTF3A (UniProt Q92664) | -0.113 | -0.026 | 0.042 | -0.219 | -0.137 | -0.031 | 0.023 | – | -0.12 | 0.06
HMOX2 (UniProt P30519) | 0.006 | 0.048 | 0.002 | -0.08 | -0.141 | -0.006 | 0.067 | 0.003 | 0.27 (active) | 0.062
GEMIN5 (UniProt Q8TEQ6) | 0.015 | 0.065 | -0.046 | -0.315 (active) | -0.099 | -0.127 | 0.006 | -0.021 | -0.049 | 0.043
FERMT3 (UniProt Q86UX7) | -0.022 | 0.029 | -0.036 | -0.053 | -0.075 | -0.015 | 0.029 | -0.019 | -0.087 | 0.051

Target | log2 fold change (bafetinib) | log2 fold change [1] | log2 fold change (nilotinib) | log2 fold change [2] | log2 fold change (dasatinib) | log2 fold change [3] | log2 fold change [4] | log2 fold change [5] | log2 fold change (tipifarnib) | log2 fold change (mubritinib)
GCLM (UniProt P48507) | 0.016 | 0.072 | -0.101 | -0.015 | -0.095 | 0.019 | 0.042 | -0.051 | -0.133 | 0.023
GTPBP6 (UniProt O43824) | -0.706 (active) | -0.072 | 0.13 | 0.069 | 0.028 | -0.042 | 0.057 | 0.042 | – | 0.058
GSR (UniProt P00390) | -0.031 | 0 | -0.025 | 0.02 | 0.02 | 0 | 0.002 | 0.022 | -0.058 | 0.024
GOLGA8R (UniProt I6L899) | -0.095 | -0.021 | – | – | -0.074 | – | 0.189 | 0.126 | 0.287 | –
FGG (UniProt P02679) | – | 0.165 | – | – | – | – | – | -0.018 | 0.127 | –
GLIPR2 (UniProt Q9H4G4) | -0.101 | -0.024 | – | – | -0.059 | – | 0.031 | 0.087 | 0.019 | 0.054
HSPA8 (UniProt E9PN89) | -0.04 | -0.338 | -0.12 | 0.041 | – | -0.123 | -0.063 | – | 0.122 | 0.004
IDH3A isoform 2 (UniProt P50213) | 0.004 | – | 0 | 0.001 | – | -0.057 | 0.128 | – | – | –
HSPA2 (UniProt P54652) | -0.08 | – | 0.024 | 0.031 | – | -0.013 | – | 0.003 | – | -0.067
GREB1 (UniProt Q4ZG55) | – | – | – | – | – | – | 0.046 | – | – | –
FIBP (UniProt O43427) | -0.096 | -0.093 | – | – | -0.201 | – | 0.118 | -0.06 | -0.029 | 0.134
FAT2 (UniProt Q9NYQ8) | 0.076 | -0.005 | – | – | 0.006 | – | 0.167 | 0.002 | 0.008 | 0.354
HS1BP3 (UniProt Q53T59) | -0.022 | – | -0.023 | -0.104 | -0.047 | -0.029 | 0.062 | -0.067 | -0.038 | –
GDE1 (UniProt Q9NZC3) | 0.081 | – | 0.03 | 0.054 | 0.028 | -0.032 | 0.106 | -0.029 | -0.001 | 0.01
IGF2 isoform 3 (UniProt P01344) | – | – | – | – | 0.019 | – | – | – | – | –
GSE1 (UniProt Q14687) | 0.305 | – | 0.034 | 0.004 | -0.453 | -0.096 | -0.009 | 0.012 | – | –

— the supplement of paper PMC10849652
